Screening data deposited in PubChem BioAssay by several laboratories.
tim10-1 inh: growth inhibitors of tim10-1 mutant yeast | S. cerevisiae tim10-1 ts strain growth, BacTiter-Glo, 24 h | inhibition, % at 20 µM | 330,000 compounds, 2.2% hits | AID 463190;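 active = inhibition of at least 40%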;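 note: mutant grown at 25 °C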
tim23-1 inh: growth inhibitors of tim23-1 mutant yeast. S. cerevisiae tim23-1 growth, BacTiter-Glo luminescence, 24 h. inhibition, % at 20 µM. 330,000 compounds, 1.3% hits. AID 463212;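 active = growth inhibition of the mutant yeast at or above 50%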;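 note: temperature-sensitive mutant grown at 25 °C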
Rce1 inhib: yeast Ras-converting enzyme inhibition; AID 2563; calls only; 290,000 compounds, 0.27% hits; yeast membranes, quenched prenylated peptide cleavage fluorescence;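 active = fall in fluorescence gain of 50% or more versus controls, with final raw signal at or below 3038400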
Target sequence (Q03530 whole entry, looked up): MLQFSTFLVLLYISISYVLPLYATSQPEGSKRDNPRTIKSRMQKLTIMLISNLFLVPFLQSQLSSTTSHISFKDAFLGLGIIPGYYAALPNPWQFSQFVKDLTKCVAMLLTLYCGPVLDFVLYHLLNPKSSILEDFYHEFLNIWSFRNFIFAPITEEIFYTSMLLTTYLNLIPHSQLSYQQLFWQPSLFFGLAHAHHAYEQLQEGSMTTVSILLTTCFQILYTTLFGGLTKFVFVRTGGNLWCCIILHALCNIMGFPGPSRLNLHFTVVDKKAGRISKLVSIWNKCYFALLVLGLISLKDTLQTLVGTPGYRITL
PfHsp90 set2: inhibits growth of yeast expressing Plasmodium falciparum Hsp90; S. cerevisiae expressing PfHsp90, BacTiter-Glo ATP, 48 h; yeast lacking PDR1 and PDR3 efflux regulators; inhibition, % at 9.4 µM; 310,000 compounds, 0.32% hits; AID 504621;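 active = every replicate shows inhibition above about 80%, whatever the replicate mean, limit read from the data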
TIM10 inh: TIM10 yeast growth inhibition; S. cerevisiae TIM10 strain growth, BacTiter-Glo luminescence, 24 h; inhibition, % at 10 µM; 330,000 compounds, 1.4% hits; AID 463195;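 active = inhibition of 40% or more at the single tested concentration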;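 note: wild-type TIM10 isogenic control strain grown at permissive 25 °C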
tim10-1 conf: confirmation of tim10-1 mutant yeast growth inhibitors | shares compounds with tim10-1 inh | 7,400 compounds, 56% hits | inhibition, % at 20 µM | S. cerevisiae tim10-1 ts strain growth, BacTiter-Glo, 24 h;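 active = inhibition of yeast growth at or above a set limit in either of two repeat tests at 20 µM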;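 note: tim10-1 mutant grown at permissive 25 °C to find synthetic lethal compounds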
Each line names hits and unclear results; the compound was inactive in the other large screens (follow-up assays come after a bar, where shown). This is a sample that favours compounds with a hit; in the whole collection about 3.7% have one here.

CCc1nc(N2CCCCC2C)c2oc3ccccc3c2n1 (configuration not stated)	tim10-1 inh 48 | tim10-1 conf inactive
CCc1cccc(C)c1NC(=O)CN(C)C1=NS(=O)(=O)c2ccccc21	none (no result: Rce1 inhib)
O=C(c1ccccc1Oc1ccc(C(F)(F)F)cc1[N+](=O)[O-])N1CCOCC1	none
Cc1ccc(C)c(NC(=O)Cn2nnc(C(=O)NCc3cccs3)c2N)c1	none
CCN(c1ccc(NC(=O)CSCc2c(C)noc2C)cc1)C(C)C	none (no result: Rce1 inhib)
COc1c(OC(C)=O)ccc(/C=C/c2ccc3ccccc3n2)c1[N+](=O)[O-]	tim10-1 inh 48 (no result: Rce1 inhib) | tim10-1 conf 32
CCOC(=O)c1sc(NC(=O)C2CC2)nc1C	tim10-1 inh 47 | tim10-1 conf 32
CC(C)c1ccc(Nc2c([N+](=O)[O-])c(=O)n(C)c3ccccc23)cc1	tim10-1 inh 51 | tim10-1 conf 52
CN(C)S(=O)(=O)Oc1ccsc1C(=O)Nc1ccc(Cl)c(Cl)c1	tim10-1 inh 44.3 | tim10-1 conf 36.5
Cc1cc(C)n(-c2ccn(Cc3ccc(Cl)cc3Cl)c(=O)n2)n1	tim10-1 inh 40 (no result: PfHsp90 set2) | tim10-1 conf inactive
C=CC[C@@H]1Cc2c(Br)ccc(Br)c2[C@@H](CC=C)N1	tim10-1 inh 41 | tim10-1 conf inactive
O=C(c1cn(-c2ccccc2)nc1-c1cccc([N+](=O)[O-])c1)N1CCCCC1	tim10-1 inh 48 | tim10-1 conf 34
Cc1c(C(=O)N2CCc3ccccc3C2)sc2nc(-c3ccccc3)cn12	tim10-1 inh 51 | tim10-1 conf 35
CCn1c(-c2cc(-c3ccc(C)c(C)c3)nc3ccccc23)n[nH]c1=S	tim10-1 inh 47.1 (no result: PfHsp90 set2) | tim10-1 conf 33.5
CN(CC(=O)O/N=C(\N)c1ccc(Br)cc1)S(=O)(=O)c1ccccc1	tim10-1 inh 50 | tim10-1 conf 43
CN(CC(=O)Nc1ccc(F)c(F)c1F)C(=O)c1ccc(-n2cncn2)c([N+](=O)[O-])c1	none (no result: PfHsp90 set2)
COc1ccccc1N1CCN(S(=O)(=O)c2ccc3c(c2)NC(=O)C(C)S3)CC1 (configuration not stated)	tim10-1 inh 43 | tim10-1 conf inactive
CC1(C)Cc2c(sc3nc(C4CC4)n(N)c(=O)c23)CO1	none
O=C(Nc1ccc(SC(F)(F)F)cc1)c1ccccn1	none (no result: Rce1 inhib)
O=C(CCc1ccccc1)N=C1SC2CS(=O)(=O)CC2N1Cc1ccc(F)cc1 (configuration not stated)	none
Clc1ccc(CNCC2CCCO2)cc1 (configuration not stated)	none
CCOC(=O)/C(C#N)=C1/C=CN(Cc2ccccc2)C=N1	none (no result: PfHsp90 set2)
COc1ccc([C@@H]2[C@@H]3C(=O)N(C(C)(C)C)C(=O)[C@@H]3[C@]3(CC(C)C)C(=O)N(c4cccc(Br)c4)C(=O)N23)cc1	none
COc1ccc(C(=O)CSc2nnc(CNc3ccc(C)cc3C)n2Cc2ccco2)cc1	tim10-1 inh 40 | tim10-1 conf inactive
O=S(=O)(NC1CC2CCC1C2)c1ccc2c(c1)OCCO2 (configuration not stated)	none
CC(C)Oc1ccc(C(CC(=O)NCc2ccco2)c2ccccc2)cc1 (configuration not stated)	tim10-1 inh 40 | tim10-1 conf inactive
CC(=O)N1N=C(c2ccc(C)cc2)OC1c1ccc(Br)cc1 (configuration not stated)	none
CCCCCCCCO	none (no result: Rce1 inhib)
COC(=O)CSc1nc(N)c2c3c(sc2n1)CCCC3	none
S=C(Nc1ccccc1)N1N=CCC1c1ccccc1 (configuration not stated)	tim10-1 inh 46 | tim10-1 conf inactive
Cc1cc(C)n2c(Br)c(CSc3nc4ccccc4s3)nc2n1	none
C=C1CCC[C@]2(C)C[C@H]3OC(=O)C(CNC(CC)CO)[C@H]3CC12 (some centres not stated)	tim10-1 inh 52 | tim10-1 conf 45
CCOc1ccc(NC(=O)C2CCCN(C)C2)cc1 (configuration not stated)	none
C[n+]1ccccc1Nc1cc([N+](=O)[O-])ccc1N	none
Cc1cc(C)c(/C=C(\C#N)C(N)=S)c(C)c1	tim10-1 inh 41 | tim10-1 conf inactive
O=C(CCc1nc2ccccc2c(=O)[nH]1)Nc1cc(Cl)ccc1N1CCCC1	none (no result: Rce1 inhib)
CC1CCN(C(=O)COC(=O)c2ccc(F)c(S(=O)(=O)N3CCOCC3)c2)CC1	none
Cc1ccc(C(=O)COC(=O)c2cccs2)cc1	none
CCCC[C@H]1COCCS(=O)(=O)N1Cc1ccc(Br)cc1	none
O=C(c1ccc(Br)o1)N1CCc2ccccc21	none (no result: PfHsp90 set2)
CC(C)n1c(O)c(N=NC(=O)Cn2ccc(C(F)(F)F)n2)c2ccccc21	tim10-1 inh 44 | tim10-1 conf inactive
O=C(CNS(=O)(=O)c1c(Cl)cccc1Cl)OCc1csc(-c2ccccc2)n1	tim10-1 inh 47 | tim10-1 conf 32
Cc1cccc(NC(=O)c2ccc(Cl)c(S(=O)(=O)N3CCCCC3)c2)n1	none (no result: PfHsp90 set2)
CCOc1cccc(-c2cc(-c3n[nH]c(=S)n3CC)c3ccccc3n2)c1	tim10-1 inh 53.0 | tim10-1 conf inactive
Cc1ccc(-c2cc(-c3ccccc3)c3c(N)c(S(C)(=O)=O)sc3n2)cc1	tim10-1 inh 49 | tim10-1 conf 43
COc1ccc(Cc2nnc(SC(C)C(=O)Nc3ccc(C(N)=O)cc3)o2)cc1 (configuration not stated)	none (no result: PfHsp90 set2)
Cc1cc(=O)[nH]c(SCc2ccccc2)n1	none
COc1ccc(/C=N/NC(=O)CCCOc2ccc(Cl)cc2Cl)cc1	tim10-1 inh 47 | tim10-1 conf inactive
COc1cccc(Nc2ncccc2C(=O)Nc2ccccc2)c1	tim10-1 inh 53 | tim10-1 conf 38
CC(C)(C)Nc1nc(Cl)nc(NC(C)(C)C)n1	tim10-1 inh 44 | tim10-1 conf inactive
NC(=O)N/N=C/c1ccc([N+](=O)[O-])o1	none (no result: Rce1 inhib)
Cc1cc(OC(F)F)ccc1NC(=S)NCCc1ccccc1	tim10-1 inh 47.7 | tim10-1 conf inactive
C=CC[n+]1c(-c2ccc(C)cc2)csc1Nc1c(C)n(C)n(-c2ccccc2)c1=O	tim10-1 inh 41 | tim10-1 conf inactive
CCOc1ccc(N(Cc2ccc(OC)cc2)C(=O)c2ccco2)cc1	tim10-1 inh 44, Rce1 inhib active | tim10-1 conf inactive
N/C(=N\OC(=O)c1cc(Br)ccc1Cl)c1cccnc1	tim10-1 inh 46.6 | tim10-1 conf 48.5
CN(C)C(=O)COc1ccc2c(-c3ccccc3)cc(=O)oc2c1	none
Cc1ccc(-c2[nH]ncc2C(=O)c2ccc(Br)cc2)c(O)c1	tim10-1 inh 42 | tim10-1 conf inactive
Fc1ccc(F)c(NC(=S)NCCc2ccccc2)c1	tim10-1 inh 46.2 | tim10-1 conf inactive
COC(=O)C1C2C=CC3(CN(c4cccc(Cl)c4)C(=O)C13)O2 (configuration not stated)	none
Cc1nc2ccccc2c(=O)n1-c1cccc(NC(=O)c2cccs2)c1	none
COc1ccc(C)cc1NC(=O)CCS(=O)(=O)c1cc2c(cc1Cl)NC(=O)CO2	none
